# Data: PubChem BioAssay (NCATS)
# Records with an inconclusive call do not appear. Unmarked numbers belong to inactive results. Calls of active or inactive are those of the source. Unless noted, calls follow the shape of the dose curve; as a rule, active = well fitted curve in the direction sought with a large enough effect; inconclusive = small, poorly fitted or top-dose-only effect, or another doubt; inactive = no such curve, though single readings can be large; an effect the other way counts as inactive or inconclusive. Where a SMILES comes first, the peptide text is derived from it. The star is where a group is joined. PhAc = O=C(Cc1ccccc1)*
# Target: Calcium and integrin-binding protein 1 (Homo sapiens) (UniProt Q99828)
# Assay: Primary qHTS for Identification of Calcium Integrin Binding Protein 1 (CIB1) Competitor (AID 1508620);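 also: GST tagged CIB1 binding a fluorescein labelled alphaIIb integrin peptide tracer; top concentration of the series differs between compounds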
# Details: CIB1-GST / FITC-alphaIIb peptide fluorescence polarization; series mostly up to 57.7 µM; activity change, negative = inhibition: at the top concentration
# In short: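 CIB1-GST (1 uM final) and compound incubated 15 min at room temperature before adding FITC-alphaIIb peptide tracer (100 nM final). Competition for binding read by fluorescence polarization (ex 480, em 540) after another 15 min at room temperature.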
# % is scaled to controls: 0 for no effect and ±100 for the full control effect.
# Calcium and integrin-binding protein 1 (Homo sapiens), sequence (Q99828 whole entry, looked up): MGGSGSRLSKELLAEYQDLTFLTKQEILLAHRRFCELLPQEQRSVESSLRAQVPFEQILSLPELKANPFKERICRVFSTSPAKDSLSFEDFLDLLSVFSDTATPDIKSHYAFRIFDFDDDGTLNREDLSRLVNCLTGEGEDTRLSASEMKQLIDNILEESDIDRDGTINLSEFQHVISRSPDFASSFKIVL
row,SMILES,"activity change, negative = inhibition"
1,CCOC(=O)C1=C(N)Oc2ccc(Cl)cc2C1C(C#N)C(=O)OCC (stereo unspecified),-14.8% [at 114 µM]
2,Cc1ccc(-c2c(-c3nn(C)c4ncnc(N5CCC(N6CCCCC6)C5)c34)cnn2C)cc1 (stereo unspecified),-2.5% [at 114 µM]
3,O=[N+]([O-])c1cc(Cl)ccc1S(=O)(=O)N1CCN(Cc2ccccc2)CC1,4.41% [at 114 µM]
4,Fc1ccc(-c2c3cccc(C(F)(F)F)c3nn2Cc2ccc(F)cc2Cl)cc1,-1.49% [at 114 µM]
5,COc1cccc(C(=O)NCCNc2nc3cc(C)cc(C)c3cc2C#N)c1,2.74% [at 114 µM]
6,CCOC(=O)CNC(=O)[C@@H]1CCCN1C(=O)Cc1ccccc1 (PhAc-Pro-Gly-OEt),6.82% [at 114 µM]
7,NC(=O)c1ccc(F)c2c1C[C@@H](N(C1CCC1)C1CCC1)CO2,3.64% [at 114 µM]
8,Cc1oc2nc3c(c(NC(=O)CN4CCCC4=O)c2c1C)CCCC3,6.84% [at 114 µM]
9,Cc1[nH]c2ccccc2c1CC(=O)N[C@@H](Cc1ccccc1)C(=O)N(C)c1ccccc1,5.62% [at 114 µM]
10,O=C(Nc1ccccc1)Nc1ccc(-c2ccc(C(=O)C3CCCC3C(=O)O)cc2)cc1 (stereo unspecified),-12.6% [at 114 µM]
11,NCCCCN(Cc1nc2ccccc2[nH]1)[C@H]1CCCc2cccnc21,-0.368%
12,Cc1ncc(NC(=O)c2ccc(CN3CCN(C)CC3)c(C(F)(F)F)c2)cc1Nc1nccc(-c2cccnc2)n1,20.6% [at 114 µM]
13,O=C(Nc1ccc(N2CCC(C(=O)N3CCOCC3)CC2)cc1)c1cnc(Oc2ccccc2)nc1,1.62% [at 114 µM]
14,Cc1cc(C)c2nc(-c3ccccn3)cc(C(=O)Nc3ccc(S(=O)(=O)Nc4onc(C)c4C)cc3)c2c1,-22.8% [at 114 µM]
15,CCOC(=O)COc1ccc2c(c1)C[C@@H](NC[C@H](O)c1cccc(Cl)c1)CC2,2.16% [at 114 µM]
16,CC(C)c1c(NC(=O)Nc2ccc(Cl)cc2)c(=O)n(-c2ccccc2)n1C,-1.26% [at 114 µM]
17,CCOC(=O)CSc1nc2c(sc3ccccc32)c(=O)n1CCCN1CCCC1,-9.78% [at 114 µM]
18,FC(F)(F)c1nnc2c(Sc3ccccc3)nc3ccc(Cl)cc3n12,0.57% [at 114 µM]
19,O=C(c1ccc(Cl)c([N+](=O)[O-])c1)N1CCN(c2ccccc2F)CC1,-1.29% [at 114 µM]
20,CCNC(=O)C1CC(F)(c2ccc(CN3CCCC3)c(F)c2)C1 (stereo unspecified),2.65% [at 114 µM]

row,SMILES,"activity change, negative = inhibition"
1,COc1cc2nc(=NC(=O)c3cccnc3)n3c(c2cc1OC)NCC3,5.56% [at 114 µM]
2,CCc1nn(CCO)c(CC)c1Oc1cc(C#N)cc(C#N)c1,-0.538% [at 114 µM]
3,CN1CCN(C2=Nc3ccccc3Nc3ccc(O)cc32)CC1,-1.47% [at 114 µM]
4,CN[C@H](CNC(=O)N1CCC[C@@H]([C@@H](OCCNC(=O)OC)c2cccc(Cl)c2)C1)C[C@H]1CCCOC1,2.14% [at 114 µM]
5,Cc1ccc(Cl)cc1N(CC(=O)Nc1c(F)cccc1F)S(C)(=O)=O,-1.22% [at 114 µM]
6,COc1cnc(-n2cnc(C)n2)c2[nH]cc(C(=O)C(=O)N3CCN(C(=O)c4ccccc4)CC3)c12,-13.1% [at 114 µM]
7,COc1ccc(CCc2nc3cc(-c4c(C)noc4C)ccc3n2C[C@H](C)N2CCOCC2)cc1Cl,1.98% [at 114 µM]
8,FC(F)(F)Oc1ccc(-c2ccc3nnc(C(F)(F)F)n3c2)cc1,-3.82% [at 114 µM]
9,COc1ccc(OC)c(C2C(C#N)=C(N)Oc3n[nH]c(-c4ccc5ccccc5c4)c32)c1 (stereo unspecified),-1.08% [at 114 µM]
10,CC[C@H](NC(=O)c1c(O)c(-c2ccccc2)nc2ccccc12)c1ccccc1,-13.2% [at 114 µM]
11,CCCN(CCN1CCN(c2ccccc2OC)CC1)C1CCc2ncsc2C1 (stereo unspecified),5.06% [at 114 µM]
12,Cc1ccc(Nc2nnc(-c3ccc([N+](=O)[O-])cc3)o2)cc1Cl,2.53% [at 114 µM]
13,CC[C@@H](Nc1c(Nc2cccc(C(=O)N(C)C)c2O)c(=O)c1=O)c1ccc(C)o1,6.51% [at 114 µM]
14,CCC(C)(C)C1CCc2c(sc(NC(=O)c3ccc(Br)cc3)c2C#N)C1 (stereo unspecified),-1.76% [at 114 µM]
15,COc1cccc(OC)c1-c1ccc(C[C@H](NC(=O)c2c(Cl)cccc2Cl)C(=O)O)cc1,-3.33% [at 114 µM]
16,CC1(C)CC=C(c2cnc3ccccc3c2)c2cc(C(=O)Nc3ccc(C(=O)O)cc3)ccc21,-12.3% [at 114 µM]
17,O=C(O)Cn1nnc(-c2ccc(CN(CCCCOc3ccc(CN4CCCC4)cc3)CCc3ccccc3)cc2)n1,-2.66% [at 114 µM]
18,O=C(NC1Cc2ccccc2N(C[C@@H](O)CO)C1=O)c1cc2cc(Cl)sc2[nH]1 (stereo partly specified),3.67% [at 114 µM]
19,CCC[C@H](N[C@@H](C)C(=O)N1[C@H](C(=O)O)C[C@@H]2CCCC[C@@H]21)C(=O)O,-5.34% [at 114 µM]

# Target: Cytochrome P450 2D6 (Homo sapiens) (UniProt P10635)
# Assay: Cytochrome P450 family 2 subfamily D member 6 (CYP2D6) small molecule antagonists: luciferase biochemical (cell-free) qHTS assay (AID 1645840; active = well fitted curve in the direction sought with a large enough effect in the repeat runs; an effect the other way counts as inactive or inconclusive; also: nearly all actives have a fitted effect of over 55% in size; also: potency is read from the fitted curve at half-maximal effect)
# Details: P450-Glo CYP2D6 enzyme, luciferin luminescence, 1 h; series mostly up to 57.4 µM; activity change, negative = inhibition: at the top concentration
# In short: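 P450-Glo CYP2D6 system: proluciferin substrate converted by enzyme to luciferin, read by luminescence proportional to activity. Enzyme-substrate mix with compound 10 min at room temperature, then NADPH regeneration 1 h before detection reagent.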
# Cytochrome P450 2D6 (Homo sapiens), sequence (P10635 whole entry, looked up): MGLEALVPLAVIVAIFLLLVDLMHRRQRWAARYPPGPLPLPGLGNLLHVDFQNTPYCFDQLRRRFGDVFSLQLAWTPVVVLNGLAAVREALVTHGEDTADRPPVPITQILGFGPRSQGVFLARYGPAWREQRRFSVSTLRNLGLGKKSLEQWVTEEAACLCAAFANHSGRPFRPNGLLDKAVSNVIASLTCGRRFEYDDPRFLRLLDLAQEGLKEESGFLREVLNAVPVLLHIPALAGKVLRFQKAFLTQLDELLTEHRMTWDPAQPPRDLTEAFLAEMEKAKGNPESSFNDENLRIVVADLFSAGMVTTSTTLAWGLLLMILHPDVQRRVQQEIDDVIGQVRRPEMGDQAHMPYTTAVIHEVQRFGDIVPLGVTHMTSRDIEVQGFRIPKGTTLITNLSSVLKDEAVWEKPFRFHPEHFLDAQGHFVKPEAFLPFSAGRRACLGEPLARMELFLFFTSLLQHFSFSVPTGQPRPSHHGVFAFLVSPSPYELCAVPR
SMILES,Potency,"activity change, negative = inhibition [%]"
CCOC(=O)C1=C(N)Oc2ccc(Cl)cc2C1C(C#N)C(=O)OCC (stereo unspecified),16.9 µM (active),
O=[N+]([O-])c1cc(Cl)ccc1S(=O)(=O)N1CCN(Cc2ccccc2)CC1,0.756 µM (active),
Fc1ccc(-c2c3cccc(C(F)(F)F)c3nn2Cc2ccc(F)cc2Cl)cc1,,-0.175
CCOC(=O)CNC(=O)[C@@H]1CCCN1C(=O)Cc1ccccc1 (PhAc-Pro-Gly-OEt),,9.94
Cc1oc2nc3c(c(NC(=O)CN4CCCC4=O)c2c1C)CCCC3,,3.47
Cc1[nH]c2ccccc2c1CC(=O)N[C@@H](Cc1ccccc1)C(=O)N(C)c1ccccc1,16.9 µM (active),
O=C(Nc1ccccc1)Nc1ccc(-c2ccc(C(=O)C3CCCC3C(=O)O)cc2)cc1 (stereo unspecified),,-6.17
Cc1ncc(NC(=O)c2ccc(CN3CCN(C)CC3)c(C(F)(F)F)c2)cc1Nc1nccc(-c2cccnc2)n1,10.7 µM (active),
O=C(Nc1ccc(N2CCC(C(=O)N3CCOCC3)CC2)cc1)c1cnc(Oc2ccccc2)nc1,,1.8
CCOC(=O)COc1ccc2c(c1)C[C@@H](NC[C@H](O)c1cccc(Cl)c1)CC2,0.756 µM (active),
CC(C)c1c(NC(=O)Nc2ccc(Cl)cc2)c(=O)n(-c2ccccc2)n1C,12 µM (active),
CCOC(=O)CSc1nc2c(sc3ccccc32)c(=O)n1CCCN1CCCC1,0.849 µM (active),
FC(F)(F)c1nnc2c(Sc3ccccc3)nc3ccc(Cl)cc3n12,,20.3
O=C(c1ccc(Cl)c([N+](=O)[O-])c1)N1CCN(c2ccccc2F)CC1,,8.23
COc1cc2nc(=NC(=O)c3cccnc3)n3c(c2cc1OC)NCC3,,9.82
CCc1nn(CCO)c(CC)c1Oc1cc(C#N)cc(C#N)c1,,5.73
CN[C@H](CNC(=O)N1CCC[C@@H]([C@@H](OCCNC(=O)OC)c2cccc(Cl)c2)C1)C[C@H]1CCCOC1,19 µM (active),
Cc1ccc(Cl)cc1N(CC(=O)Nc1c(F)cccc1F)S(C)(=O)=O,,0.0076
COc1cnc(-n2cnc(C)n2)c2[nH]cc(C(=O)C(=O)N3CCN(C(=O)c4ccccc4)CC3)c12,,1.47
FC(F)(F)Oc1ccc(-c2ccc3nnc(C(F)(F)F)n3c2)cc1,,-11.9
COc1ccc(OC)c(C2C(C#N)=C(N)Oc3n[nH]c(-c4ccc5ccccc5c4)c32)c1 (stereo unspecified),7.56 µM (active),
CCCN(CCN1CCN(c2ccccc2OC)CC1)C1CCc2ncsc2C1 (stereo unspecified),1.9 µM (active),
Cc1ccc(Nc2nnc(-c3ccc([N+](=O)[O-])cc3)o2)cc1Cl,,18
CCC(C)(C)C1CCc2c(sc(NC(=O)c3ccc(Br)cc3)c2C#N)C1 (stereo unspecified),,33.3
COc1cccc(OC)c1-c1ccc(C[C@H](NC(=O)c2c(Cl)cccc2Cl)C(=O)O)cc1,,5.27
O=C(O)Cn1nnc(-c2ccc(CN(CCCCOc3ccc(CN4CCCC4)cc3)CCc3ccccc3)cc2)n1,12 µM (active),
CCC[C@H](N[C@@H](C)C(=O)N1[C@H](C(=O)O)C[C@@H]2CCCC[C@@H]21)C(=O)O,,10.5
